The source of these data is PubChem BioAssay (NCATS).

Inconclusive results are not listed. The source made the active and inactive calls. Calls come from the whole dose curve; as a rule, active = well fitted cell-killing curve with a large enough effect; inconclusive = small, poorly fitted or top-dose-only effect, or effect the other way; inactive = flat fitted curve, though single readings scatter. Where a SMILES comes first, the peptide text is derived from it. [ ]: non-standard residue; d: D form. 2Abz = Nc1ccccc1C(=O)O
% is set by controls: 0 for no effect and ±100 for the full control effect.

The subject of this assay is CASKI. Kind of assay: Primary qHTS to identify gynecologic anti-cancer compounds using libraries of approved drugs and bioactive compounds (AID 1345084). Note: nearly all actives have a fitted effect of over 55% in size. To be noted: Gynecologic cancer cell panel viability, ATPlite luminescence, 48 h; series mostly up to 57.5 µM; activity change, negative = cytotoxicity: at the top concentration. The gist of the method: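 ATP-based viability (ATPlite), 1,000 cells/well, 16 h pre-incubation, 48 h compound at 37 C, 5% CO2, 15 min RT before read.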
For orientation: qHTS replaces the single test concentration by a dilution series.
For `CC(=O)O[C@H](C[C@@H](C)[C@H]1C(=O)[C@H](O)[C@@]2(C)[C@@H]3CCC4C(C)(C)[C@@H](O[C@@H]5OC[C@H](O)[C@H](O)[C@H]5O)CC[C@@]45C[C@@]35CC[C@]12C)[C@@H]1OC1(C)C` (stereo partly drawn), the “activity change, negative = cytotoxicity” value is 6.16% [at 25.3 µM] (inactive).
With `CC1OC(OC2C(C)OC(OC3C(OC(=O)/C=C/c4ccc(O)cc4)C(CO)OC(OC4(COC(=O)/C=C/c5ccc(O)cc5)OC(CO)C(O)C4O)C3OC3OCC(O)(CO)C3O)C(O)C2O)C(O)C(O)C1O` (stereo not drawn), the activity change, negative = cytotoxicity is 10% [at 11.6 µM] (inactive).
The figure for `CC(/C=C/[C@]1(O)[C@@]2(C)CO[C@@]1(C)C[C@@H](O)C2)=C\C(=O)O[C@@H]1O[C@H](CO)[C@@H](O)[C@H](O)[C@H]1O` is 9.86% [at 25.3 µM] (inactive); for `C=C1C(=O)OC2CC(C)=C(C(C)CCCO[C@@H]3O[C@H](CO)[C@@H](O)[C@H](O)[C@H]3O)C(O)C12` (stereo partly drawn) it is 3.93% [at 25.3 µM] (inactive).
In the case of `O=C(O[C@H]1[C@@H]2C[C@@H]3OC[C@@](O)([C@H]2[C@H](O[C@@H]2O[C@H](CO)[C@@H](O)[C@H](O)[C@H]2O)O3)[C@@H]1O)c1ccccc1`, the “activity change, negative = cytotoxicity” value is 14.8% [at 25.3 µM] (inactive).
The same measure for `CC(=O)c1c(C)cc(O)cc1O[C@@H]1O[C@H](CO)[C@@H](O)[C@H](O)[C@H]1O`: 12.6% [at 38.5 µM] (inactive); for `CC1CCC(=O)CC(O)C(O)CC(=O)O1` (stereo not drawn): 2.44% (inactive); for `CC1(C)CC2C(O)C3=C(CC(C)(O)C2C1)C(=O)OC3O` (stereo not drawn): -1.12% (inactive).
As for `CC[C@H](/C=C/[C@@H](C)[C@H]1CC[C@H]2[C@@H]3CC=C4C[C@@H](O)CC[C@]4(C)[C@H]3CC[C@]12C)C(C)C`, the activity change, negative = cytotoxicity was 17.1% [at 6.55 µM] (inactive).
Take `CC(=O)O[C@H]1[C@H](C)[C@@H](O)[C@H]2[C@@H]1C=C(C(=O)O)[C@H]1C[C@@H]3[C@H]([C@H]21)[C@H]1C(=O)O[C@@H]2CC[C@@]3(C)O[C@]1(O)[C@@H]2C`: the “activity change, negative = cytotoxicity” value is 10.5% [at 25.3 µM] (inactive).
The same measure for `CC(=O)OC(CSC1CCC(=O)OC(C)CCC(=O)C1)C(=O)O` (stereo not drawn): -3.9% [at 38.5 µM] (inactive); for `CC(/C=C/C1(O)C(C)CC(O)CC1(C)C)OC1OC(CO)C(O)C(O)C1O` (stereo not drawn): -2.9% [at 38.5 µM] (inactive); for `CC(=O)N[C@H]1CCN(c2ccc(C3=NOC(CN[S+](=O)([O-])C(C)C)C3)cc2F)C1` (stereo partly drawn): 13.6% (inactive).
In the case of `CC1CCC2C(C)(C)C(O)CCC2(C)C12Cc1c(O)cc3c(c1O2)C(N)=NC3` (stereo not drawn), the “activity change, negative = cytotoxicity” value is 16.5% [at 38.5 µM] (inactive).
The figure for `CNC(=O)Nc1ccc(OC)c(NC(=O)NC(=O)c2cc(F)c(F)cc2Cl)c1` is -1.57% (inactive); for `CCCC(N[C@@H](C)C(=O)N1[C@H](C(=O)O)C[C@@H]2CCCC[C@@H]21)C(=O)OCC` (stereo partly drawn) it is 29% (inactive); for `C/C=C(\C)C(=O)O[C@@H](C)[C@H]1CC[C@]2(O)C3CCC4C[C@@H](OC5CC(OC)C(OC6CC(OC)C(OC7CC(OC)C(OC8OC(C)C(OC9OC(CO)C(O)C(O)C9O)C(OC)C8O)C(C)O7)C(C)O6)C(C)O5)CC[C@]4(C)C3[C@H](O)[C@@H](O)[C@]12C` (stereo partly drawn) it is -2.65% [at 6.55 µM] (inactive).
Consider `CC1OC(O[C@H]2[C@@H](O)C[C@@]3(C)C([C@H](O)C[C@]4(C)C3CC=C3C5CC(C)(C)CC[C@]5(C(=O)OC5OC(CO)C(O)C(O)C5OC5OCC(OC6OCC(OC7OCC(O)C(O)C7O)C(O)C6O)C(OC6OCC(O)(CO)C6O)C5O)CC[C@]34C)[C@]2(C)CO)C(O)C(O)C1O` (stereo partly drawn), for which the activity change, negative = cytotoxicity is 1.71% [at 6.55 µM] (inactive).
The figure for `CCC(=O)N[C@@H]1Cc2ccccc2[C@H](c2ccccc2)C1` is 5.5% (inactive); for `CCC(C)C1NC(=O)C2CCCN2C(=O)C(C(C)C)NC(=O)c2ccccc2NC(=O)C(Cc2ccc(O)cc2)NC(=O)C(C)NC(=O)C(C(C)O)NC1=O` (stereo not drawn) (cyclo([2Abz]VPITAY); configuration not given here) it is 10.4% [at 25.3 µM] (inactive).
The figure for `C=C1CCC2C(C)(C(=O)O)CC(O)CC2(C)C1CC/C(C)=C/C(=O)O` (stereo not drawn) is -4.02% [at 38.5 µM] (inactive).
The figure for `COc1cc([C@@H]2Oc3c(OC)cc(CCCO)cc3[C@@H]2CO[C@@H]2O[C@H](CO)[C@@H](O)[C@H](O)[C@H]2O)ccc1O` is 9.39% [at 25.3 µM] (inactive); for `COc1cccc(-c2ccc([C@@H](Oc3cc(-c4ccc(C[C@H](N)C(=O)O)cc4)nc(N)n3)C(F)(F)F)cc2)c1` it is 26.2% (inactive).
`CCNC(=O)CCC/C=C\C[C@@H]1[C@@H](/C=C/C(O)CCc2ccccc2)[C@@H](O)C[C@@H]1O` (stereo partly drawn): the “activity change, negative = cytotoxicity” value is 9.43% (inactive).
The figure for `Cc1[nH]cnc1C1CCN(c2nc3cccc4c3n2CCC4=O)CC1` is 23.6% (inactive); for `C=C(C)[C@@H](C)[C@H]1O[C@]23C[C@]4(CO2)C(CCC2[C@@]5(C)CC[C@H](O[C@@H]6OC[C@H](O)[C@H](O[C@@H]7O[C@H](CO)[C@@H](O)[C@H](O)[C@H]7O)[C@H]6O[C@@H]6O[C@@H](CO)[C@H](O)[C@H]6O)C(C)(C)C5CC[C@]24C)C3[C@@](C)(O)[C@@H]1OC(C)=O` (stereo partly drawn) it is -5.16% [at 11.6 µM] (inactive); for `C/C1=C\C[C@H](O[C@@H]2O[C@H](CO)[C@@H](O)[C@H](O)[C@H]2O)/C(C)=C/[C@H]2OC(=O)[C@H](C)[C@@H]2CC1` it is 4.76% [at 25.3 µM] (inactive).
The same measure for `COC(=O)[C@H](CC1C=NC=N1)NCC12CC3CC(CC(C3)C1)C2` (stereo partly drawn): 5.54% (inactive).
The figure for `CC(C)C1=CCC(C)(O)C(OC2OC(CO)C(O)C(O)C2O)C1` (stereo not drawn) is 3.53% [at 38.5 µM] (inactive).
`COc1cc(NC(=O)c2ccccn2)ccc1Cl`: the “activity change, negative = cytotoxicity” value is 8.86% (inactive).
The figure for `NCCOCCOCCNC(=O)Cc1ccc(Nc2nc(NCc3ccc(F)cc3)nc(NCC3CCCCC3)n2)cc1` is 5.75% (inactive); for `CCC(NC(=O)CC(NC(=O)C(CO)NC(=O)C(CC)NC(=O)c1ccc[nH]1)c1ccccc1)C(=O)O` (stereo not drawn) it is 1.69% [at 25.3 µM] (inactive); for `C=C1C[C@]23C[C@H]1CC[C@H]2[C@@]12C=C[C@H](O)[C@@](C)(C(=O)O1)[C@H]2[C@@H]3C(=O)O` it is 0.984% [at 38.5 µM] (inactive).
The figure for `CC(C)CC(=O)OC[C@H]1O[C@@](COC(=O)CC(C)C)(O[C@H]2O[C@H](CO)[C@@H](O)[C@H](O)[C@H]2O)[C@@H](OC(=O)CC(C)C)[C@@H]1OC(=O)CC(C)C` is -19.7% [at 25.3 µM] (inactive); for `COc1cc(C2c3cc(O)c(OC)cc3CC(CO)C2CO)ccc1O` (stereo not drawn) it is -1.44% [at 38.5 µM] (inactive); for `N#CCc1ccc(O)cc1O[C@@H]1O[C@H](CO)[C@@H](O)[C@H](O)[C@H]1O` it is 6.89% [at 38.5 µM] (inactive).
The same measure for `C=C1C[C@@]23CC[C@@H]4[C@](C)(C(=O)O)CCC[C@@]4(C)C2=CC[C@H]1C3`: -0.718% (inactive); for `C[C@@H]1O[C@@H](O[C@H]2[C@H](OC(C#N)c3ccc(O)cc3)O[C@H](CO)[C@@H](O)[C@@H]2O)[C@H](O)[C@H](O)[C@H]1O` (stereo partly drawn): 10.4% [at 25.3 µM] (inactive).
